# This is a sample that favours compounds with a hit; in the whole collection about 10% have one here.
# VP16 counter: Gal4-VP16 reporter inhibition counter-screen; Drosophila S2 Gal4-VP16 UAS-luciferase, luminescence, 20 h; AID 2546; 310,000 tested, 3.5% active; Potency, µM (doses to about 53.6 µM), usual class: inhibitors;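 also: Gal4-VP16 expression switched on by copper sulfate through the metallothionein promoter; nearly all actives have a fitted effect of over 50% in size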
# MCF10A rereplic: inducers of DNA re-replication in MCF 10A breast cells; MCF 10A DNA re-replication, Hoechst nuclear intensity, 48 h; Potency, µM (titrated, usually from 46.1 µM), most hits filed as activators; AID 624296; 350,000 tested, 2.9% active; also: nearly all actives have a fitted effect of over 50% in size
# RORgamma inh: blocks mouse ROR gamma transcriptional activity; Drosophila S2 Gal4-RORgamma UAS-luciferase reporter, 20 h; 310,000 tested, 5.4% active; Potency, µM (doses to about 53.6 µM), hits mostly inhibitors; also: nearly all actives have a fitted effect of over 60% in size
# Target sequence (P51450 whole entry, looked up, the tested form may be a part): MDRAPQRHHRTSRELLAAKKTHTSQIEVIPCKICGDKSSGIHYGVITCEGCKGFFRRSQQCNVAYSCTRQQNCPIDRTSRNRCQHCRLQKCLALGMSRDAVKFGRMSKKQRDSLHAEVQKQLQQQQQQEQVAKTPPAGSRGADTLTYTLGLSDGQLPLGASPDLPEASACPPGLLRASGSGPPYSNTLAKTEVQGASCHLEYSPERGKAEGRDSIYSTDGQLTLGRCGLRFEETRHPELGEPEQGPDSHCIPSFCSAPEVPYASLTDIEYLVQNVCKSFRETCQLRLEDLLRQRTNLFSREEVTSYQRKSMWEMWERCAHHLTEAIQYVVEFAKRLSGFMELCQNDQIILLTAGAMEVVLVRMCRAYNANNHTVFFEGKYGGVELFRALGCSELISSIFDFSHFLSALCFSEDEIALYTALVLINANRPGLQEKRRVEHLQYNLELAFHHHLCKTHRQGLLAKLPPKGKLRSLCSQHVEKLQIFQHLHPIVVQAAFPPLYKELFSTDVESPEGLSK
#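 Schneider cells (Drosophila), stable Gal4 DBD–ROR gamma + UAS-luc; 1 hr cmpd preincubation; Cu2+ induction 700 uM final; 20 hr ambient; luminescence.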
# SW480 rerep: inducers of DNA re-replication in SW480 colon cancer cells. 340,000 tested, 1.8% active. Potency, µM (series often up to 46.1 µM), usual class: activators. SW480 DNA re-replication, Hoechst DNA content imaging, 48 h; also: nearly all actives have a fitted effect of over 55% in size
#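 Cells (250 per well) received 23 nL compound or DMSO by pin tool and were kept 48 hr at 37 C, 5% CO2. Nuclei were then stained with Hoechst for 40 min and scanned for DNA content.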
# KB-V1 MDR tox: KB-V1 MDR subline cytotoxicity; AID 1347076; KB-V1 MDR cells viability, CellTiter-Glo, 72 h; Potency, µM (series often up to 46.1 µM), most hits filed as cytotoxic; 400,000 tested, 3.4% active; also: nearly all actives have a fitted effect of over 60% in size
#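 Cytotoxicity toward P-gp-expressing KB-V1 cells was determined as loss of CellTiter-Glo luminescence after 72 h at 37 degrees C. Compounds were tested in quantitative HTS format across a concentration range, with curves fitted to normalized data.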
# KB-3-1 cytotox: KB-3-1 parental cell cytotoxicity; Potency, µM (doses to about 46.1 µM), usual class: cytotoxic; KB-3-1 viability, CellTiter-Glo ATP luminescence, 72 h; 400,000 tested, 1.4% active; AID 1347075; also: nearly all actives have a fitted effect of over 60% in size
#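 KB-3-1 cells, DMEM (no phenol red) + 10% FBS; compound by pin transfer, 72 h, 37 °C. Readout: CellTiter-Glo luminescence after 10 min. Data normalized, curve-fitted.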
# Hits are given with their value; - = inactive; ? = inconclusive; . = no result shown; [ ] = another dose, or the depositor's remark. Calls follow the shape of the dose curve; as a rule, active = well fitted curve in the direction sought with a large enough effect; inconclusive = small, poorly fitted or top-dose-only effect, or another doubt; inactive = no such curve, though single readings can be large; an effect the other way counts as inactive or inconclusive.
SMILES,VP16 counter,MCF10A rereplic,RORgamma inh,SW480 rerep,KB-V1 MDR tox,KB-3-1 cytotox
COc1ccc(-c2cc3nc4c(c(N5CCC6(CC5)OCCO6)n3n2)CCC4)cc1,-,-,-,-,-,?
CCN(CC)CCN1C(=O)c2cccc3cc(N)cc(c23)C1=O,-,-,-,?,?,?
COc1ccc(Nc2c3c(nc4ccccc24)CCC3)cc1,-,-,-,-,21µM,?
O=C(NCCC1=CCCCC1)C1CCN(S(=O)(=O)N2CCCC2)CC1,?,-,-,-,-,-
O=[N+]([O-])c1cccc(N/N=C/c2cc([N+](=O)[O-])ccc2O)c1,-,?,-,-,-,-
COC(=O)[C@@H]1C[C@@H]2CC[C@@H](O)C[C@@H]2N1CC1CCCCC1,-,.,-,.,.,.
O=C(CCCn1c(=S)[nH]c2ccc(Br)cc2c1=O)NCC1CCCO1 (centres undefined),-,-,-,-,-,-
O=C(CSc1n[nH]c(-c2cccs2)n1)N1CCCc2ccccc21,-,-,?,-,?,-
COc1cccc(/C=C/C(=O)Nc2ccc(OC)nc2)c1,-,-,-,-,18.4µM,?
COc1ccccc1N=Nc1nc(-c2ccccc2)c(-c2ccccc2)[nH]1,5.01µM,-,3.16µM,-,-,?
O=[N+]([O-])c1nn(-c2ccc3c(c2)OCCO3)n(O)c1=NC1CCCCCC1,-,-,-,-,16.4µM,-
COc1ccccc1NC(=S)NCCc1c[nH]c2ccccc12,?,-,14µM,?,-,-
CCOc1ccc2c(c1)n([O-])c1c([n+]2=O)CCCC1,?,-,13µM,-,-,-
C(=Nc1ccc(/C=C/c2ccnc3ccccc23)cc1)c1ccco1,.,.,.,.,-,-
COCCN(C(=S)Nc1ccc(C(C)C)cc1)C(C)c1cccs1 (centres undefined),?,?,3.55µM,-,-,-
COc1cc(/C=N/NC(=S)Nc2cccnc2)cc(OC)c1OC,-,-,-,?,-,-
O=C1c2ccccc2[C@@H]2C[C@@H](O)[C@H](Nc3cccc4ccccc34)CCN12,.,?,.,18µM,-,-
Cc1cnn(CCC(=O)NNC(=S)Nc2ccc(F)cc2)c1,2.8µM,-,0.45µM,-,-,-
COc1cccc(CNC(=O)c2cc(C)nc3c2c(C)nn3-c2ccc(C)cc2)c1,.,.,.,.,-,-
O=C(CCN1C(=O)/C(=C/c2cccs2)SC1=S)Nc1ccccc1O,-,?,-,-,?,-
COc1ccc(NC(=O)CCCn2c(=O)c3sccc3n(Cc3ccccc3C)c2=O)cc1,-,-,-[10 µM],-,9.2µM,-
COc1ccc(CCNc2ccc(N3C(=O)CC(C)C3=O)cc2[N+](=O)[O-])cc1 (centres undefined),-,-,-,-,-,-
CN(Cc1ccccc1)C(=O)c1[nH]cnc1C(=O)N[C@@H](CCCCNC(=O)OC(C)(C)C)C(=O)OC(C)(C)C,?,-,7.08µM,-,-,-
Cc1sc2nc(CN3CCOCC3)nc(Cl)c2c1C,-,?,?,-,-,?
Cc1ccc(C(=O)NC(=S)NNC(=O)COc2ccccc2C)cc1,?,-,3.98µM,-,-,?
SMILES,VP16 counter,MCF10A rereplic,RORgamma inh,SW480 rerep,KB-V1 MDR tox,KB-3-1 cytotox
Cc1cc(-c2ccc(C)c(S(=O)(=O)NC(c3cccs3)C(C)C)c2)on1 (centres undefined),.,.,.,.,-,-
COc1cc(-c2nc(S(=O)(=O)c3ccc(C)cc3)c(N3CCOCC3)o2)cc(OC)c1OC,-,-,-,-,?,-
C=Cc1ccc(CSc2nc(-c3ccccc3C)nc3c2Cc2c(CO)cnc(C)c2O3)cc1,.,.,.,.,-,-
N#C/C(=C\c1c(Oc2ccccc2F)nc2ccccn2c1=O)C(=O)NC1CCS(=O)(=O)C1 (centres undefined),-,16µM,-,?,-,-
COc1ccccc1CNCC(O)(c1ccc(F)cc1)c1ccc(F)cc1,-,-,-,-,-,-
COc1ccc(Oc2ncc3nc(-c4cc(F)cc(F)c4)c(=O)n(C)c3n2)cc1,-,.,-,.,.,.
O=C(Cn1c(=O)oc2cc(S(=O)(=O)N3CCCCC3)ccc21)Nc1cccc(Cl)c1,.,.,.,.,-,-

# Screening data from PubChem BioAssay.
